ATXN viability – cell viability loss in ATXN counter-screen; S2 cells (HEK-293 line with an ATXN2-luciferase reporter) viability, CellTiter-Fluor protease fluorescence, 24 h; Potency, µM (highest dose often 56.7 µM), usual class: cytotoxic; actives 0.49% (n = 400,000); further: nearly all actives have a fitted effect of over 40% in size
Nrf2 inh – Nrf2 pathway inhibition; A549 ARE-Fluc reporter, luciferase luminescence, 18-24 h; Potency, µM (doses to about 46 µM), without a hit: top-dose activity change, negative = inhibition, most hits filed as inhibitors; actives 2.1% (n = 360,000); AID 504444; further: on the % scale 0 is the no-effect control and ±100 the full control effect; nearly all actives have a fitted effect of over 60% in size
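In this cell-based qHTS, ARE-driven firefly luciferase in A549 cells reports Nrf2 activity; the luminescent signal after BugLite lysis is the measured value, with a prior CellTiter-Fluor read for cell health.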
ATXN2 expr inh – inhibitors of ATXN2 expression. Potency, µM (titrated, usually from 57 µM), for the others: top-dose activity change, negative = inhibition, actives largely listed as inhibitors. HEK-293 ATXN2-luciferase reporter, luminescence, 24 h. AID 1745845. actives 0.72% (n = 360,000); further: on the % scale 0 is the no-effect control and ±100 the full control effect; nearly all actives have a fitted effect of over 55% in size
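ATXN2-luciferase reporter cells (luciferase flanked by upstream and downstream ATXN2 gene portions) were treated 24 h at 37 °C with compounds at up to 57 uM. SteadyGlo luminescence gave expression; GF-AFC fluorescence gave viability.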
Nrf2 ARE act – activates Nrf2 signaling. AREc32 ARE-luciferase reporter (MCF7-derived line), luminescence, 24 h. Potency, µM (highest dose often 46.1 µM), for inactives: top-dose activation, usual class: activators. actives 0.31% (n = 410,000). AID 624171; further: % of control where 0% means no effect; nearly all actives have a fitted effect of over 65% in size
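Luminescent ARE reporter assay in AREc32_Fluc cells: overnight plating at 37 deg C, 24 hr compound incubation, Steady-Glo added, 30 min RT before reading.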
A549 tox – kills or reduces viability of A549 cells in Nrf2 counter-screen; A549 ARE-Fluc cells, CellTiter-Fluor viability, 18-24 h; Potency, µM (top dose mostly 46 µM), without a hit: top-dose activity change, negative = cytotoxicity, usual class: inhibitors; actives 0.16% (n = 390,000); AID 504648; further: on the % scale 0 is the no-effect control and ±100 the full control effect
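A549 ARE_Fluc cells in 5% FBS OPTI-MEM were exposed to compounds in concentration-response for 18-24 h at 37 deg C. Viability was read by CellTiter-Fluor fluorescence (Ex 405/Em 525) after 30 min, before the luciferase read.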
* marks the source's active call; other numbers are inactive results; i = inactive; ? = inconclusive; . = no result given; ! = not confirmed by another sample; [ ] = remark or other dose. Compounds with a hit are over-represented: about 2.9% of the library has one in this group of screens. The call rests on the fitted dose curve; in most records, active means well fitted curve in the direction sought with a large enough effect; inconclusive means small, poorly fitted or top-dose-only effect, or another doubt; inactive means no such curve, though single readings can be large; an effect the other way counts as inactive or inconclusive. Potency means the concentration at half of the fitted maximal effect.

SMILES	ATXN viability	Nrf2 inh	ATXN2 expr inh	Nrf2 ARE act	A549 tox
O=C1NC(=O)[C@@H](c2cn3c4c(cccc24)CCC3)[C@H]1c1c[nH]c2ccccc12	.	.	-21.1%	.	.
O=C(Cc1cccs1)N1CCN(c2nc(-c3ccc(Cl)cc3)cs2)CC1	i	18.4µM*	-30.5%	3.6%	-28.5%
O=S(=O)(NCC(Nc1ccc(Cl)cc1)c1ccccc1)c1ccc(Cl)cc1 (configuration not stated)	i	20.6µM*	?	0.3%	?
COC(=O)C(NNc1ccccc1C)(NC(=O)c1ccc(F)cc1)C(F)(F)F (configuration not stated)	i	-23.7%	-9.4%	2.8%	-5.2%
CC(=O)N(C1CC(C)C(C#N)(C#N)C1(C#N)C#N)N(C)C (configuration not stated)	29.9µM*	?	?	-1.9%	?
CNc1ncnc2c1ncn2[C@@H]1O[C@H](CO)[C@@H](O)[C@@H]1O	i	.	.	.	.
COc1cc(-c2ccc(Cl)cn2)cc2c1OCCN(C(=O)c1ccccc1-n1cccn1)C2	i	.	.	.	.
Cc1cnc(-n2ncc(C(=O)N(C)Cc3cccc4ncccc34)c2C(C)C)nc1-c1ccc(F)cc1	i	.	.	.	.
Cc1ccc(Oc2nnc(-c3cccs3)c3ccccc23)cc1C	i	18.4µM*	-15.7%	0.7%	-7.7%
C=C[C@@H]1c2c(F)cccc2N(S(=O)(=O)c2ccc(C)cc2)[C@H](c2ccc(OC(C)=O)cc2)C1(C#N)C#N	31.6µM*	?	?	-1.6%	-25.5%
CCN(CC)CC(=O)OCC(=O)[C@@]1(O)CC[C@H]2[C@@H]3CCC4=CC(=O)CC[C@]4(C)[C@H]3[C@@H](O)C[C@@]21C	i	.	-5.8%	.	.
O=C(CC1N=C2c3ccccc3N=C(SCC(=O)Nc3ccc(F)cc3)N2C1=O)NCc1ccc2c(c1)OCO2 (configuration not stated)	?	.	23.3%	4.8%	0.8%
Cc1nnsc1NC(=O)OCc1ccc(Cl)cc1Cl	i	?	-0.7%	2.2%	-20.9%
N#C/C(=C\c1cn(-c2ccccc2)nc1-c1cccnc1)c1nnc2n1CCCCC2	i	20.6µM*	-1.4%	0.0%	?
COc1cc(OC)cc(C2=Cc3ccccc3C(CC(C)=O)N2c2ccc(C#CC3(N)CCCCC3)cc2)c1 (configuration not stated)	28.2µM*	.	?	-2.7%	.
CC(=O)NC1=CC(=O)c2nonc2C1=O	.	2.91µM*	.	.	7.31µM*
CO[C@@H](C(=O)N1Cc2[nH]nc(NC(=O)c3ccc(N4CCN(C)CC4)cc3)c2C1)c1ccccc1	.	.	27.3µM*	.	.
CCc1ccc(CNc2ccc(N3CCN(C(C)=O)CC3)cc2)cc1	i	16.4µM*	-12.3%	5.8%	?
COc1ccc(OC)c(NC(=O)c2cc(-c3ccc(Cl)s3)nc3ccccc23)c1	i	10.0%[9.27 µM]	2.7%	-0.4%	0.0%
CCN1CCN(C(c2ccc(SC)cc2)c2c(O)cc(C)n(CCOC)c2=O)CC1 (configuration not stated)	.	.	.	2.1%	16.3%
Cc1cc2c(cc1NS(=O)(=O)c1ccc(F)cc1)n(C)c(=O)c(=O)n2C	i	.	14.1%	-0.7%	5.1%
N#Cc1nc(Nc2cccc(C(F)(F)F)c2)nc(NC2CCCC2)n1	.	-5.8%	.	.	-3.8%
Cn1c(Nc2ccc(C(F)(F)F)cc2)nc2cc(Oc3ccnc(-c4ncc(C(F)(F)F)[nH]4)c3)ccc21	.	.	-19.0%	.	.
CNC(=O)C1CCC(Cn2c(=O)c3sccc3n(CC(=O)Nc3ccc(C)c(C)c3)c2=O)CC1 (configuration not stated)	i	23.1µM*	?	0.5%	-16.9%
O=C(c1ccc2c(=O)n(Cc3ccco3)c(=S)[nH]c2c1)N1CCN(Cc2ccc3c(c2)OCO3)CC1	.	16.4µM*	.	.	?
SMILES	ATXN viability	Nrf2 inh	ATXN2 expr inh	Nrf2 ARE act	A549 tox
N/C(=N\OC(=O)c1cccc(Br)c1)c1ccc(Br)cc1	i	26.1%	35.8%	?	-0.2%
CN1N=C(C(N)=O)CCC1=O	i	.	8.0%	.	.
C/C(N)=C(/C#N)C(=O)CSc1nnc(SCc2ccc(Cl)cc2)s1	i	20.6µM*	-15.7%	6.1%	-14.7%
COc1ccccc1-c1nc2n(n1)C(c1ccccc1Cl)C(C(=O)Nc1cccnc1)=C(C)N2 (configuration not stated)	i	-6.7%	1.8%	3.3%	7.5%
CC(/C=C/c1ccccc1)=N\Nc1nc2c(c(=O)[nH]c(=O)n2C)n1CCO	i	-11.9%	-5.2%	28.4%	3.1%
O=C1CC(C(=O)NC2CCCCC2)C(c2ccccc2)O1 (configuration not stated)	i	11.7%	4.5%	0.1%	-1.1%
Cc1ccc(C(=O)Nc2cccc(C(F)(F)F)c2)cc1Nc1ccccn1	31.6µM*	20.6µM*	?	2.3%	?
NC(=O)CC(NC(=O)c1ccccc1)c1ccc(N2CCN(c3ccc(F)cc3)CC2)c([N+](=O)[O-])c1 (configuration not stated)	?	20.6µM*	-38.4%	-0.3%	-19.0%
CCC1CCCCN1S(=O)(=O)c1ccc(C(=O)Nc2nnc(C3CC3)o2)cc1 (configuration not stated)	i	?	?	-0.9%	-4.3%
Cc1ccc(S(=O)(=O)N2CCN(CCc3ccccc3)CC2)c(C)c1	i	18.4µM*	-10.3%	2.4%	-1.6%
COc1cccc(NC(=O)CSc2nc(-c3ccccc3Cl)nc3c2Cc2c(CO)cnc(C)c2O3)c1	i	?	-3.4%	4.1%	-1.7%
COc1ccc(Br)cc1[C@H]1[C@H]2C=CC[C@@H](C)[C@@H]2C(=O)N1Cc1ccccc1	?	20.6µM*	-0.8%	-0.6%	-17.3%
Cc1cccc(Cn2cnc3c(oc4ccccc43)c2=O)c1	i	-14.2%	5.9%	0.4%	-14.0%
O=C(Nc1cc(Br)ccc1O)c1cc(-c2ccccc2)on1	i	3.1%	.	9.7%	5.4%
O=C1c2cccnc2-c2ncccc21	?	0.2%	-0.9%	-1.0%	-7.7%
O=C(Nc1ccc([N+](=O)[O-])cc1)Nc1ccc(OC(F)F)c(Cl)c1	.	20.6µM*	12.6µM*	-0.8%	?
O=C(O)c1ccc2cc(-c3ccc(O)c(C45CC6CC(CC(C6)C4)C5)c3)ccc2c1	.	.	1.93µM*	.	.
Cc1ccc(C(=O)Nc2ccc(S(=O)(=O)N3CCc4ccccc43)cc2)o1	i	20.6µM*	3.1%	0.9%	-22.6%
CCCCN1CC(c2nc3ccccc3n2CCCCOc2ccccc2C)CC1=O (configuration not stated)	?	15.1%	-24.2%	-2.9%	7.9%
Cn1c(=O)c2cc(S(=O)(=O)NCCC(=O)N3CC=C(c4ccccc4)CC3)ccc2n(C)c1=O	i	14.6µM*	-23.5%	0.0%	-6.4%
COc1ccc(NC(=O)CC2SC(N3CCCC3)=NC2=O)cc1Cl (configuration not stated)	i	2.8%	-11.1%	-0.5%	6.0%
N#C/C(=C(/O)COC(=O)CSc1ccc(Cl)cc1)c1nc2ccccc2[nH]1	14.1µM*	-25.2%	28.2µM*	?	0.3%
CC1CCc2cc(F)ccc2N1C(=O)CSc1nnc2c(n1)[nH]c1ccc(F)cc12 (configuration not stated)	.	20.6µM*	?	0.2%	?
CCCCCCN1C=CC=C/C1=C/C=C(C#N)C#N	i	-2.9%	-1.7%	-0.1%	-16.4%
COc1ccc(-c2c([C@H]3[C@H]4C=CC[C@@H](C)[C@@H]4C(=O)N3Cc3ccccc3)ccc3ccccc23)cc1OC	i	18.4µM*	?	6.5%	?
CC(=O)N(C)C1(c2ccccc2)CCN(CCC[C@]2(c3ccc(Cl)c(Cl)c3)CCCN(C(=O)c3ccccc3)C2)CC1	.	.	21.7µM*	.	.

Source: PubChem
